About 83,000 compounds went through this panel and 20% of them were active in at least one assay; those are over-represented in the sample as a whole.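 Each cell line was grown in a 96-well plate and treated with one concentration of compound for 48 hours. Values below 10 were considered active.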 Activity calls are given as the source filed them.
These compounds were tested on MDA-MB-468 breast (assay: NCI-60 one-dose screen, 48 h (100 = growth as untreated, 0 = no growth, -100 = all killed)). Conditions: 10 µM unless noted.

SMILES | growth
CCOC(=O)c1ccc2c(c1)[n+](=O)c(C(=O)c1ccc3ccccc3c1)c(C(F)(F)F)n2[O-] | -92.6% (active)
O=C(/C=C/c1ccco1)Nc1ncc(Cc2cccc(C(F)(F)F)c2)s1 | 10.1% (inactive)
C=CCNc1ccc2c3c(cccc13)C(=O)N(CC=C)C2=O | 60.3% (inactive)
Cc1cn(C2CCCCC2)c(=O)[nH]c1=O | 105% (inactive)
O=S(=O)(NCCCNc1nccc(-c2[nH]c(-c3ccccc3)nc2-c2ccc(Cl)c(O)c2)n1)c1cccc2ccccc12 | 36.7% (inactive)
CC(C)NC(=O)c1cc(-c2ccc(NC(=O)Nc3ccc(F)c(C(F)(F)F)c3)cc2)nc2cccnc12 | 81.4% (inactive)
CC1(C)OC2C(CO)OC(n3ccc(=O)[nH]c3=O)C2O1 (stereo not given) | 127% (inactive)
Cc1cc(N2CCCC2)nc(N(CCCNc2ccnc3cc(Cl)ccc23)Cc2ccccn2)n1 | 53.2% (inactive)
O=C(Nc1cc(Cl)cc2c1-c1ccc(Cl)cc1C2O)C(Cl)Cl (stereo not given) | -3.77% (active)
Nc1nc(Nc2ccccc2SSc2ccccc2Nc2nc(N)nc(-c3ccc(C(F)(F)F)cc3)n2)nc(-c2ccc(C(F)(F)F)cc2)n1 | 132% (inactive)
Cc1ccc(S(=O)(=O)NCCCNc2nccc(-c3c(-c4ccccc4)nc4sccn34)n2)cc1 | 53.8% (inactive)
O=C1c2ccccc2NC(n2sc3ccccc3c2=O)N1c1ccccc1 (stereo not given) | 106% (inactive)
C[n+]1c2ccccc2c(NC2CCNCC2)c2[nH]c3ccccc3c21 | -72.5% (active)
Cc1ccc(-c2nc(C#N)c(S(=O)(=O)n3nc(-c4ccccc4)cc3N)o2)cc1 | 63.1% (inactive)
O=C(/C=C/c1ccccn1)c1ccc(OCc2nnc(-c3ccc(Cl)cc3)o2)cc1 | -37.7% (active)
Cn1cc2c(=O)nc3c(-c4nc5ccccc5[nH]4)n[nH]n3c2n1 | 83.3% (inactive)
Cc1ccc(C2SCC(=O)N2Cc2ccccc2)cc1 (stereo not given) | 87.3% (inactive)
C=C(C=O)[C@@H]1CC[C@]2(C)[C@H](CC=C3[C@H]4[C@@H](C)[C@H](C)CC[C@]4(C(=O)OC)CC[C@]32C)[C@@]1(C)CCC#N | -18.1% (active)
COc1ccc(CCO)cc1 | 101% (inactive)
O=C(CCl)NNc1nccc(Nc2ccc(S(=O)(=O)Nc3ccncc3)cc2)n1 | 31.5% (inactive)

SMILES | growth
CCOc1ccc(-c2nonc2NC(=O)c2cccc(C)c2)cc1OCC | 2.82% (active)
CN(C)CCOc1ccc2c(c1)C(=O)/C(=C\c1ncc([N+](=O)[O-])n1C)C2 | -78.5% (active)
COc1ccc(-c2nc3ncccn3c2-c2nnc(-c3ccsc3C)o2)cc1 | 86.1% (inactive)
COc1cc2c(c(OC)c1OC)C(=O)CC(c1cccc(C(=O)Nc3cccc(Br)c3)c1)O2 (stereo not given) | 71% (inactive)
C=C(C)[C@@H]1CCC[C@]2(C(=O)N3CCN(C)CC3)CC[C@]3(C)[C@@H](CC[C@@H]4[C@@]5(C)CC/C(=N\NC(=O)c6ccncc6)C(C)(C)[C@@H]5CC[C@]43C)[C@@H]12 | 113% (inactive)
CC[C@H](Nc1nc(N)nc(C2CC2)c1C#N)c1nc2cccc(NCc3ccc(C(=O)NO)cc3)c2c(=O)n1-c1ccccc1 | -23% (active)
CCN(CC)c1cc(C)c(Cc2c(OC)ccc3ccccc23)cc1C | 99.6% (inactive)
O=C1CC(=O)N(C(=O)c2nn(-c3ccc(Cl)cc3)cc2O)N1 | 62.4% (inactive)
O=C1C(c2c[nH]c3ccccc23)=C(c2coc3cc(Br)ccc23)C(=O)N1O | 91.6% (inactive)
CC1(C)NCCC[C@]2(C)[C@H]3CC[C@@H]4[C@H]5[C@H](C(=O)/C=C/c6ccccn6)CC[C@]5(CO)CC[C@@]4(C)[C@]3(C)CC[C@@H]12 | 5.83% (active)
Nc1ccc(C(=O)/C=C/c2ccccc2)cc1 | 87.4% (inactive)
COc1ccc(-c2c(N)n[nH]c2-c2ccc(Cl)cc2O)cc1OC | 84.1% (inactive)
COc1cc(CC(=O)c2ccc(O)c(OC)c2)ccc1O | 101% (inactive)
Nc1nc2ccccc2c2c(=O)c3cc(F)ccc3sc12 | -27.2% (active)
O=C1C2CC=CCC2C(=O)N1CNc1ccc(Cl)cc1 (stereo not given) | 91% (inactive)
COc1ccc(/C=N\NC(=O)CN2CCN(c3cc4c(cc3F)c(=O)c(C(=O)N/N=C/c3ccc(OC)c(OC)c3)cn4C3CC3)CC2)cc1OC | -27.6% (active)
O=C(NC(=S)Nc1ccc(-c2nc3ccccc3[nH]2)cc1)c1ccc2ccccc2c1 | 13.6% (inactive)
O=C(c1ccc(Nc2nccc(NCCCNc3ccnc4cc(Cl)ccc34)n2)cc1)N1CCCCC1 | 29.5% (inactive)
CCc1ccc(Oc2c(-c3ccc(OCc4ccc(Cl)cc4)cc3O)nn(C)c2C(F)(F)F)cc1 | -11.1% (active)
CC1COc2c(N3CCN(C)CC3)c(F)cc3c(=O)c(C(=O)N/N=C/c4cc[nH]c4)cn1c23 (stereo not given) | -9.35% (active)
